Measured values from PubChem BioAssay (EPA / NIEHS).
Inconclusive results are not listed. Activity calls are given as the source filed them. Rule for the calls, unless noted: active = hit-call score of the fitted dose curve at least 0.9, where 1 is the maximum; inconclusive = response in the unintended direction; inactive = score below 0.9.

What was measured:
[1] = system: Thyroperoxidase (TPO), gene 54314; test: CCTE_Simmons_AUR_rTPO: CCTE's Amplex UltraRed Assay for Thyroperoxidase (TPO) Inhibition, Simmons Lab (AID 2283662)
How it was run: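 Rat thyroid microsomes (5 ug protein) with 25 uM Amplex UltraRed and 300 uM H2O2 in 200 mM phosphate buffer, 30 min at 37C in dark; fluorescence 544/590 nm. Eight concentrations, 5 nM–87.5 uM final, 0.5% DMSO, triplicate biological replicates.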

[2] = CCTE_Simmons_CellTiterGLO_HEK293T: Viability Assessment in CCTE's Assays for Thyroperoxidase (TPO) Inhibition, Simmons Lab (AID 2283665);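 for AC50: cells exposed to compound for 24 h before readout; actives reduce ATP signal below DMSO vehicle meaning cytotoxicity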
How it was run: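 HEK293T cells in DMEM with 1% FBS were dosed with 8 concentrations (5 nM–87.5 uM final, 0.5% DMSO) for 24 hr at 37C; ATP content was read by CellTiter-Glo luminescence, loss-of-signal versus DMSO, three biological replicates.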

[3] = biological target: Luciferin 4-monooxygenase (Photinus pyralis) (UniProt P08659); test: CCTE_Simmons_QuantiLum_inhib_2: CCTE's Firefly Luciferase Inhibition Assay, Simmons Lab (AID 2283767);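 for AC50: potency for inhibitors that lower luciferase luminescence relative to DMSO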
Luciferin 4-monooxygenase (Photinus pyralis), sequence (P08659 whole entry, looked up): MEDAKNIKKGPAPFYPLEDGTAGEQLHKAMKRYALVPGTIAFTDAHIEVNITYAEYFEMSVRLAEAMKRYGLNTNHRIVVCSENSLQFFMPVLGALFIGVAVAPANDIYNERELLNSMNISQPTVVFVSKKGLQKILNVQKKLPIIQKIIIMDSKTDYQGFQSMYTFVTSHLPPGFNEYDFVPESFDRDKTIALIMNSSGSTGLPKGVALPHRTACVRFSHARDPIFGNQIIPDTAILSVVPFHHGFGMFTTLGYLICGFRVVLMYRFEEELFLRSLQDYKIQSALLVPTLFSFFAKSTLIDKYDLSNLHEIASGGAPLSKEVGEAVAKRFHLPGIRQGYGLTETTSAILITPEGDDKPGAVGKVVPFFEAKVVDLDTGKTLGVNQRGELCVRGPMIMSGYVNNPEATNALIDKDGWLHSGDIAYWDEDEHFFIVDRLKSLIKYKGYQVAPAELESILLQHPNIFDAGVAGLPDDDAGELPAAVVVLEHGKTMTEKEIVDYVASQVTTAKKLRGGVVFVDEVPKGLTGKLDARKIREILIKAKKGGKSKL
How it was run: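 Recombinant firefly luciferase (5 ng/well, 200 mM potassium phosphate with 1 mg/ml BSA) was exposed to 8 concentrations from 5 nM to 87.5 uM (final, 0.5% DMSO) for 30 min at 37C in the dark. Loss of luminescence versus DMSO was read after injecting D-luciferin/ATP-analogue reagent.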

[4] = CCTE_Harrill_HTTr_Viability_MCF7: CCTE's 6-hour Cell Viability Assessment for the High-Throughput Transcriptomics (HTTr) Platform, in MCF-7 cells cultured in DMEM + 10% fetal bovine serum, Harrill Lab (AID 2284010; active = hit-call score of the fitted dose curve at least 0.9, where 1 is the maximum; inactive = score below 0.9)
How it was run: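 Membrane integrity was scored by high-content imaging of propidium iodide dye exclusion after a 6 h exposure across an eight-point dilution series. Data were fitted bidirectionally relative to DMSO as negative control and baseline.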

[5] = CCTE_Harrill_HTTr_Apoptosis_MCF7: CCTE's 6-hour Apoptosis Assessment for the High-Throughput Transcriptomics (HTTr) Platform, in MCF-7 cells cultured in DMEM + 10% fetal bovine serum, Harrill Lab (AID 2284011; active = hit-call score of the fitted dose curve at least 0.9, where 1 is the maximum; inactive = score below 0.9)
How it was run: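 MCF-7 cells in DMEM + 10% FBS exposed 6 h to chemicals over an eight-point dilution series. Caspase-3/7 activation imaged by high-content CellEvent Green staining; fitted bidirectionally versus DMSO.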

[6] = CCTE_Harrill_HTTr_CellCount_MCF7: CCTE's Cell Proliferation Assessment for the High-Throughput Transcriptomics (HTTr) Platform, Harrill Lab (AID 2284012);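 note: cells exposed to compound for six hours; intended direction is loss of nuclei count meaning fewer cells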
How it was run: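 MCF-7 cells were exposed for 6 h to an eight-point dilution series; Hoechst-labeled nuclei were counted by high content imaging. Curves were fitted bidirectionally against DMSO as negative control and baseline, with signal loss indicating reduced cell count.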

[7] = ACEA_ER_AUC_viability: ACEA Biosciences xCELLigence Real-Time Cell Analysis on Estrogen Receptor Agonism for Viability (AID 2283782);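 note: continuous compound exposure with impedance area under curve over 80 h; hit means loss of impedance signal meaning reduced cell growth or viability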
How it was run: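 T47D cells preconditioned in phenol red-free RPMI with charcoal-stripped FBS, then dosed with 8-point 1:4 series from 100 uM (up to 0.5% DMSO). Impedance monitored up to ~80 h; area-under-curve loss versus DMSO taken as viability.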

PGR (gene 5241) [8] = biological target: PGR (gene 5241) (UniProt P06401); test: TOX21_PR_BLA_Followup_Agonist_ratio: Tox21 HEK293 Progesterone Receptor (PR) Agonism Beta-lactamase Follow-Up Assay, Ratio (AID 2283933)
PGR (gene 5241), sequence (P06401 whole entry, looked up, the tested form may be a part): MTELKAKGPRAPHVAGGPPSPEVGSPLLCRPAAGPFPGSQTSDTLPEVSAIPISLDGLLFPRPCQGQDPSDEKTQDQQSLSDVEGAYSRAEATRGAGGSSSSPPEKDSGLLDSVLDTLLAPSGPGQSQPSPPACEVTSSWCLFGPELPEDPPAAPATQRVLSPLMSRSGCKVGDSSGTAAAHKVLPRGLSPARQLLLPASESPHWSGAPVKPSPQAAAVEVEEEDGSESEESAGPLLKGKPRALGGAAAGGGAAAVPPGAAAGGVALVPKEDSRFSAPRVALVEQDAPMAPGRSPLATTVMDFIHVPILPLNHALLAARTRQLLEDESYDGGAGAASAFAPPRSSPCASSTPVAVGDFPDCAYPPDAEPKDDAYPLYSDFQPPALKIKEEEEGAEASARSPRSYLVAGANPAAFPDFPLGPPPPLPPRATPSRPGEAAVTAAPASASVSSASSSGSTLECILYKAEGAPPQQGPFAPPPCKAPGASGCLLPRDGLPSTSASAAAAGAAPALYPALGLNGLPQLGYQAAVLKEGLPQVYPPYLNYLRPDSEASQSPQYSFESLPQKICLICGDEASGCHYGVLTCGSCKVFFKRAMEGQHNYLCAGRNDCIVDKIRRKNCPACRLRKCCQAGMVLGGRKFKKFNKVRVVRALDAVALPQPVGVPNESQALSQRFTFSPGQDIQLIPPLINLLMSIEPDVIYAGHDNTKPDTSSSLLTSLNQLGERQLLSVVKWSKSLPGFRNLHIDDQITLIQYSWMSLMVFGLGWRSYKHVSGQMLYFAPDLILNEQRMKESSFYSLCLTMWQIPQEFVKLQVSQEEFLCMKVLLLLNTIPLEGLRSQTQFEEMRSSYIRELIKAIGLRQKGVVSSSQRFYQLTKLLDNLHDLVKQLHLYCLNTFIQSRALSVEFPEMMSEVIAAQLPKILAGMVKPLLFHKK
How it was run: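 PR-UAS-bla HEK293T cells (GAL4-UAS beta-lactamase reporter) in medium with 2% charcoal-stripped FBS received compounds after 6 hr at 37C, then incubated 16 hr. LiveBLAzer FRET substrate added, 2 hr room temperature; cleaved/uncleaved (ch2/ch1) ratio fitted upward versus DMSO.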

PGR (gene 5241) [9] = biological target: PGR (gene 5241) (UniProt P06401); test: TOX21_PR_BLA_Followup_Antagonist_ratio: Tox21 HEK293 Progesterone Receptor (PR) Antagonism Beta-lactamase Follow-Up Assay, Ratio (AID 2283934)
How it was run: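 PR-UAS-bla HEK293T cells in medium with 2% charcoal-stripped FBS were treated with compounds plus 1 nM (final) promegestone (R5020) for 16 hr at 37C. LiveBLAzer B/G FRET substrate was then added for 2 h at room temperature; signal is cleaved/uncleaved substrate ratio versus DMSO.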

[10] = TOX21_PR_BLA_Followup_Agonist_viability: Viability Assessment in the Tox21 HEK293 Progesterone Receptor (PR) Agonism Beta-lactamase Follow-Up Assay (AID 2283935);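 note: signal loss means lower viability so actives are cytotoxic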
How it was run: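 PR-UAS-bla HEK293T cells in 2% charcoal-stripped FBS medium, compound added after 6 hr plating, 16 hr at 37C/5% CO2. After bla FRET read, CellTiter-Glo added; luminescence read after 30 min at room temperature; signal loss marks cytotoxicity.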

[11] = TOX21_PR_BLA_Followup_Antagonist_viability: Viability Assessment in the Tox21 HEK293 Progesterone Receptor (PR) Antagonism Beta-lactamase Follow-Up Assay (AID 2283936);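 note: hits lower the luminescence signal meaning cytotoxicity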
How it was run: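 PR-UAS-bla HEK293T cells (3,000/well, 2% charcoal-stripped FBS) given compound plus R5020 agonist, 16 h at 37C. CellTiter-Glo added after bla read, 30 min at room temperature; luminescence loss indicates cytotoxicity.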

PGR (gene 5241) [12] = biological target: PGR (gene 5241) (UniProt P06401); test: TOX21_PR_LUC_Followup_Agonist: Tox21 HEK293 Progesterone Receptor (PR) Agonism Luciferase Follow-Up Assay (AID 2283937; active = hit-call score of the fitted dose curve at least 0.9, where 1 is the maximum; inactive = score below 0.9)
How it was run: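 HEK293-PR-A-luc cells, pre-cultured 5 days in medium with 10% charcoal-stripped FBS, were seeded at 3,000 cells/well, rested 5 h at 37C, then exposed to compounds 16 h at 37C; luciferase read by ONE-Glo luminescence after 30 min.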

PGR (gene 5241) [13] = biological target: PGR (gene 5241) (UniProt P06401); test: TOX21_PR_LUC_Followup_Antagonist: Tox21 HEK293 Progesterone Receptor (PR) Antagonism Luciferase Follow-Up Assay (AID 2283938);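 note: curve fitted upward as signal gain over DMSO baseline despite antagonist label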
How it was run: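 HEK293-PR-A-luc cells, 3,000/well, preincubated 5 h at 37C before compound addition in DMSO; 16 h compound exposure at 37C. ONE-Glo luciferase luminescence read after 30 min at room temperature, fitted relative to DMSO baseline.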

[14] = biological target: Cellular tumor antigen p53 (Homo sapiens) (UniProt P04637); test: TOX21_p53_BLA_p4_ratio: Tox21 HCT-116 p53 Agonism Beta-lactamase Assay, Ratio, Phase 4 (AID 2283601)
Cellular tumor antigen p53 (Homo sapiens), sequence (P04637 whole entry, looked up): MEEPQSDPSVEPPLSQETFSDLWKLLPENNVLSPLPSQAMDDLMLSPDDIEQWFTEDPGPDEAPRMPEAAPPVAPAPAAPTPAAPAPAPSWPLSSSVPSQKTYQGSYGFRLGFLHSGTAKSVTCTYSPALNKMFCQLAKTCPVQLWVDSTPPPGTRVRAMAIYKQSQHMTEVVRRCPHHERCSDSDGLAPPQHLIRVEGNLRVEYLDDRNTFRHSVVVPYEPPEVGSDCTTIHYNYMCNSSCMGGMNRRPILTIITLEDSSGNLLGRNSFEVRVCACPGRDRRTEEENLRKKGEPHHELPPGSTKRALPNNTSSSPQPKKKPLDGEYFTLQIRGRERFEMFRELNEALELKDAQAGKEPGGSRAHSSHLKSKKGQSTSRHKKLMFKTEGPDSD
How it was run: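 HCT-116 p53 beta-lactamase reporter cells (4000/well) preincubated 5 h, then compound (217-fold dilution of DMSO stock) for 16 h at 37C. CCF4-AM substrate added 2 h at room temperature; 460/530 nm emission ratio fitted upward versus DMSO.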

[15] = CEETOX_H295R_MTT_cell_viability: Viability Assessment in the CeeTox HT-H295R MTT Assay (AID 2283718; active = hit-call score of the fitted dose curve at least 0.9, where 1 is the maximum; inactive = score below 0.9)
How it was run: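 Human H295R adrenal cells, prestimulated 48 h with 10 uM forskolin, were exposed 48 h to chemicals in 0.1% DMSO. Viability was measured in the same wells by MTT (0.5 mg/ml, 4 h, 37 C), absorbance 570/650 nm, as percent of controls.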

[16] = CEETOX_H295R_11DCORT_noMTC: CeeTox H295R High-throughput Steroidogenesis Assay for 11-Deoxycortisol (11DCORT), maximum tolerated concentration (MTC) filtered results only (AID 2283911; active = hit-call score of the fitted dose curve at least 0.9, where 1 is the maximum; inactive = score below 0.9); settings: actives raise or lower the signal
How it was run: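 H295R cells were prestimulated 48 h with 10 uM forskolin, then exposed 48 h to chemical (0.1% DMSO final). 11-Deoxycortisol in the medium was measured by MTBE extraction and HPLC-MS/MS, with bidirectional fitting versus DMSO and no MTC filtering of concentrations.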

[17] = CEETOX_H295R_OHPREG_noMTC: CeeTox H295R High-throughput Steroidogenesis Assay for OH-Pregnenolone (OHPREG), maximum tolerated concentration (MTC) filtered results only (AID 2283912; active = hit-call score of the fitted dose curve at least 0.9, where 1 is the maximum; inactive = score below 0.9); settings: actives raise or lower the signal
How it was run: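 H295R cells prestimulated 48 h with 10 uM forskolin, then exposed 48 h to compound (0.1% DMSO). 17alpha-hydroxypregnenolone in medium measured by MTBE extraction and HPLC-MS/MS; bidirectional fit vs DMSO, concentrations not MTT/MTC-filtered.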

[18] = CEETOX_H295R_OHPROG_noMTC: CeeTox H295R High-throughput Steroidogenesis Assay for OH-Progesterone (OHPROG), maximum tolerated concentration (MTC) filtered results only (AID 2283914; active = hit-call score of the fitted dose curve at least 0.9, where 1 is the maximum; inactive = score below 0.9); settings: actives raise or lower the signal
How it was run: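 H295R cells prestimulated 48 h with 10 uM forskolin, then exposed 48 h to chemical (0.1% DMSO final). 17alpha-hydroxyprogesterone in medium quantified by HPLC-MS/MS after MTBE extraction; bidirectional fitting versus DMSO, concentrations not MTC-filtered.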

[19] = CEETOX_H295R_ANDR_noMTC: CeeTox H295R High-throughput Steroidogenesis Assay for Androstenedione (ANDR), maximum tolerated concentration (MTC) filtered results only (AID 2283915; active = hit-call score of the fitted dose curve at least 0.9, where 1 is the maximum; inactive = score below 0.9); settings: actives raise or lower the signal
How it was run: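 H295R cells, passage 10 or below, prestimulated 48 h with 10 uM forskolin, then exposed 48 h to chemical in 0.1% DMSO. Medium androstenedione extracted with MTBE, quantified by HPLC-MS/MS; concentrations not MTC-filtered; bidirectional fit versus DMSO.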

[20] = CEETOX_H295R_CORTISOL_noMTC: CeeTox H295R High-throughput Steroidogenesis Assay for Cortisol, maximum tolerated concentration (MTC) filtered results only (AID 2283916; active = hit-call score of the fitted dose curve at least 0.9, where 1 is the maximum; inactive = score below 0.9); settings: actives raise or lower the signal
How it was run: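 H295R human adrenal cells prestimulated 48 h with 10 uM forskolin, then exposed 48 h to chemical in 0.1% DMSO; cortisol in medium quantified by HPLC-MS/MS; bidirectional fit vs DMSO baseline, concentrations not MTT-filtered for MTC.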

[21] = CEETOX_H295R_CORTIC_noMTC: CeeTox H295R High-throughput Steroidogenesis Assay for Corticosterone (CORTIC), maximum tolerated concentration (MTC) filtered results only (AID 2283917; active = hit-call score of the fitted dose curve at least 0.9, where 1 is the maximum; inactive = score below 0.9); settings: actives raise or lower the signal
How it was run: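 H295R adrenal cells pre-stimulated 48 h with 10 uM forskolin, then exposed 48 h to chemical in 0.1% DMSO; corticosterone in medium quantified by HPLC-MS/MS, fitted bidirectionally versus DMSO without MTT-based concentration filtering.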

[22] = CEETOX_H295R_DOC_noMTC: CeeTox H295R High-throughput Steroidogenesis Assay for DOC, maximum tolerated concentration (MTC) filtered results only (AID 2283918; active = hit-call score of the fitted dose curve at least 0.9, where 1 is the maximum; inactive = score below 0.9); settings: actives raise or lower the signal
How it was run: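 H295R cells prestimulated 48 h with 10 uM forskolin, then exposed 48 h to chemical in 0.1% DMSO. 11-Deoxycorticosterone in medium measured by MTBE extraction and HPLC-MS/MS; bidirectional fit vs DMSO, no MTC filter.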

[23] = CEETOX_H295R_ESTRADIOL_noMTC: CeeTox H295R High-throughput Steroidogenesis Assay for Estradiol, maximum tolerated concentration (MTC) filtered results only (AID 2283919; active = hit-call score of the fitted dose curve at least 0.9, where 1 is the maximum; inactive = score below 0.9); settings: actives raise or lower the signal
How it was run: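 H295R human adrenal cells pre-stimulated 48 h with 10 uM forskolin, then exposed 48 h to chemical (0.1% DMSO final). Estradiol in medium measured by HPLC-MS/MS after MTBE extraction and dansyl derivatization; bidirectional fit versus DMSO, concentrations not MTT-filtered.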

[24] = CEETOX_H295R_PROG_noMTC: CeeTox H295R High-throughput Steroidogenesis Assay for Progesterone (PROG), maximum tolerated concentration (MTC) filtered results only (AID 2283920; active = hit-call score of the fitted dose curve at least 0.9, where 1 is the maximum; inactive = score below 0.9); settings: actives raise or lower the signal
How it was run: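 H295R cells, prestimulated 48 h with 10 uM forskolin, exposed 48 h to chemical in 0.1% DMSO. Medium progesterone quantified by MTBE extraction and HPLC-MS/MS; bidirectional fit versus DMSO, concentrations not MTT-filtered.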

[25] = CEETOX_H295R_ESTRONE_noMTC: CeeTox H295R High-throughput Steroidogenesis Assay for Estrone, maximum tolerated concentration (MTC) filtered results only (AID 2283921; active = hit-call score of the fitted dose curve at least 0.9, where 1 is the maximum; inactive = score below 0.9); settings: actives raise or lower the signal
How it was run: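 H295R cells prestimulated 48 h with 10 uM forskolin, then exposed 48 h to chemical in 0.1% DMSO; medium estrone measured by HPLC-MS/MS after MTBE extraction and dansyl derivatization, fitted bidirectionally versus DMSO without MTT-based MTC filtering.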

[26] = CEETOX_H295R_TESTO_noMTC: CeeTox H295R High-throughput Steroidogenesis Assay for Testosterone (TESTO), maximum tolerated concentration (MTC) filtered results only (AID 2283924; active = hit-call score of the fitted dose curve at least 0.9, where 1 is the maximum; inactive = score below 0.9); settings: actives raise or lower the signal
How it was run: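 H295R cells prestimulated 48 h with 10 uM forskolin, then exposed 48 h to chemicals in 0.1% DMSO final. Testosterone in medium quantified by MTBE extraction and HPLC-MS/MS; bidirectional fit versus DMSO, concentrations […] filtered by MTT-based maximum tolerated concentration.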

Measured: AC50

O=C(c1ccccc1)c1ccc(O)cc1
inactive: [1] | [2] | [3] | [4] | [5] | [6]

C1CCC2(CCCCO2)OC1
inactive: [7]

CCCOc1ccc2c(c1)CC[C@@H]1[C@@H]2CC[C@]2(C)C(OC)CC[C@@H]12 (stereo partly specified)
active: PGR (gene 5241) [9] 12.8 µM
inactive: PGR (gene 5241) [8] | [10] | [11] | PGR (gene 5241) [12] | PGR (gene 5241) [13]

CCN1CCCC1CNC(=O)c1cc(S(=O)(=O)CC)c(N)cc1OC (stereo unspecified)
inactive: [14]

CS(=O)(=O)OCCOS(C)(=O)=O
inactive: [15] | [16] | [17] | [18] | [19] | [20] | [21] | [22] | [23] | [24] | [25] | [26]

CN(C)C(=S)N(C)C
active: [3] 79.5 µM
inactive: [1]

CSc1nc2ccccc2s1
inactive: [1]
active: [2] 53.6 µM | [3] 35.1 µM
